Experimental data from PubChem BioAssay (NCI).
The panel holds about 83,000 compounds, 20% with a hit somewhere; the sample as a whole holds those more often.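 Assay: single dose, 48 h. Readout: percent growth (0 = no net growth; negative = cell death). Active: <10.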 Values without a mark were called inactive. Active and inactive are the calls of the source.

Assays:
Assay in all cases: NCI-60 one-dose screen, 48 h (100 = growth as untreated, 0 = no growth, -100 = all killed)
HT29 colon = details: 10 µM unless noted
SNB-75 CNS = details: 10 µM unless noted
SNB-19 CNS = details: 10 µM unless noted
U251 CNS = details: 10 µM unless noted
PC-3 prostate = details: 10 µM unless noted
SK-MEL-5 melanoma = details: 10 µM unless noted
UACC-62 melanoma = details: 10 µM unless noted
LOX IMVI melanoma = details: 10 µM unless noted
SK-MEL-28 melanoma = details: 10 µM
SK-MEL-2 melanoma = details: 10 µM unless noted

SMILES	growth (HT29 colon)	growth (SNB-75 CNS)	growth (SNB-19 CNS)	growth (U251 CNS)	growth (PC-3 prostate)	growth (SK-MEL-5 melanoma)	growth (UACC-62 melanoma)	growth (LOX IMVI melanoma)	growth (SK-MEL-28 melanoma)	growth (SK-MEL-2 melanoma)
CCC1=C[C@]2(C3CC(=O)N(c4ccccc4)C3=O)CC(C(C)(C)C)C[C@@H]2[C@@H]2C(=O)N(c3ccccc3)C(=O)[C@H]12 (stereo partly specified)	74.3%	66.3%	86.2%	79.1%	56.7%	92.1%	71.9%	93.1%	92.6%	82.8%
O=c1oc2ccc(Br)cc2c(=O)n1-c1ccc(Br)cc1F	34.8%	-42.4% (active)	16.9%	-5.99% (active)	-4.81% (active)	-84.8% (active)	-40.7% (active)	2.66% (active)	-22.6% (active)	-18% (active)
COc1ccc(-n2c(C(O)c3ccccc3)n[nH]c2=S)cc1 (stereo unspecified)	113%	89.6%	99.7%	91.2%	120%	107%	88.2%	91.4%	115%	96.7%
O=C(O)CCCN1C(=O)C2C3CCC(C3)C2C1=O (stereo unspecified)	100%	95.8%	104%	104%	106%	101%	97%	103%	113%	101%
COc1cccc(C(=O)NC(c2ccc(C)cc2)c2cc(Cl)c3cccnc3c2O)c1 (stereo unspecified)	24.1%	28.8%	12.5%	3.81% (active)	22.8%	-56.8% (active)	-20% (active)	6.79% (active)	44%	22.8%
NCCNc1nc2ccc(F)cc2c2c(=O)c3cc(F)ccc3sc12	-39.5% (active)	39.9%	64.6%	24.1%	45%		84.2%	-90.8% (active)	91%	91.5%
CCN(CC)c1cc(C)c2cc(NC(=O)c3cccc(OC)c3)ccc2n1	67.8%	81.6%	84.3%	55%	39.5%	57.3%	81%		85.2%	98.6%
O=C(Nc1ccc(Cl)cc1)N1CCN(c2ccc3nncn3n2)CC1	-28.6% (active)	-68.9% (active)	80.3%	-74.7% (active)	16.4%	-98.4% (active)	-88.3% (active)		-95.5% (active)	22%
O=C(Nc1ccccc1O)c1ccc(Oc2cccc(C(=O)Nc3ccccc3O)c2)cc1	77.7%	31.1%	21.7%	11.8%	32.6%	10.9%	-33% (active)		32.6%	28.4%
O=C(/C=C/c1ccc(Cl)cc1)c1ccc(Nc2nc(NCCO)nc(Nc3ccc(Cl)cc3)n2)cc1	30.5%	47.5%	77.6%	21.8%	53.1%		60.7%	37.2%	78.1%	96%
O=C(Nc1ccc(F)cc1F)c1cc(Br)ccc1O	27.8%	-17.9% (active)	12.1%	3.39% (active)	-8.08% (active)		-19.7% (active)	17%	16.5%	-27.5% (active)
O=c1c2cc(F)cc(Cl)c2sc2c(Cl)nc3ccccc3c12	101%	84.6%	96.5%	105%	98.9%		92.2%	80.9%	108%	108%
COc1ccccc1CNC(=O)C1c2ccccc2C(=O)N(CC(C)C)C1c1cccs1 (stereo unspecified)	11.9%	67.5%	90.6%	49.7%	47.8%	52.2%	46.4%		58.1%	87.2%
COc1cc2c(cc1OC)C(=O)C(CC1CCN(C(=O)Nc3ccc(C)cc3)CC1)C2 (stereo unspecified)	107%	88.4%	95.2%	106%	88.6%		79.9%	96.9%	99.1%	97.9%
COc1cc2nc(-c3cccc4cccnc34)nc(NC3CCN(Cc4ccccc4)CC3)c2cc1OC	-87.2% (active)	-87.8% (active)	-78.2% (active)	-78.4% (active)	-84.4% (active)		-82.3% (active)	-82.3% (active)	-76.9% (active)	-77.8% (active)
NC1C(N)C(N)C1N (stereo unspecified)	106%	71.8%	94.3%	101%	96.1%	113%	99.1%	95.1%		92%
O=C(/C=C/c1ccc(C(F)(F)F)cc1)c1ccc(Nc2nc(NCCO)nc(N3CCOCC3)n2)cc1	7.26% (active)	40.1%	39.5%	-51.3% (active)	25.3%		56%	3.82% (active)	94.1%	109%
O=c1c2cccc(F)c2sc2c(N3CCNCC3)nc3ccccc3c12	-45.4% (active)	35.3%	46.5%	10.3%	39.8%		54%	19.9%	69.1%	95%
COc1cc(C2C(C#N)=C(N)OC3=C2C(=O)c2ccccc2C3=O)cc(OC)c1O (stereo unspecified)	65.1%	4.8% (active)	37.3%	19.9%	18.9%		36.9%	25.5%	66.4%	21.1%
OC(c1ccccc1)c1nnc(SCc2ccccc2)n1Cc1ccccc1 (stereo unspecified)	103%	76.3%	79.7%	87.5%	87.6%		69.1%	98.7%	100%	84.3%
CC(C)C[C@H](C(=O)N[C@@H](C)C(N)=O)N1CC=CCN(O)S1(=O)=O	93.1% [5 µM]	87.4% [5 µM]	86.2% [5 µM]	107% [5 µM]	100% [5 µM]	106% [5 µM]	108% [5 µM]	95.6% [5 µM]		103% [5 µM]
CCN1CCN(C(=S)SCC(=O)Nc2nc3ccc(C)cc3s2)CC1	102%	89%	102%	110%	88.8%	97.5%		3.49% (active)	108%	105%
FC(F)(F)c1cccc(Nc2nc(-c3ccccc3)nc3ncccc23)c1	15%	91.4%	100%	58.3%	6.17% (active)	-91.4% (active)	-50.6% (active)		-84.6% (active)	104%
Cc1ccc2nc(NC(=O)CSC(=S)N3CCN(c4ccccc4)CC3)sc2c1	96.6%	97.1%	96.9%	86.3%	95.5%	95.4%		-65% (active)	107%	96.1%
COc1cc(C#N)cc2[nH]c(=O)oc12	106%	71.9%	106%	92.4%	102%		113%	111%	107%	106%
O=c1oc2ccc(Cl)cc2c(=O)n1-c1cc(C(F)(F)F)cc(C(F)(F)F)c1	1.92% (active)	-36.2% (active)	13.5%	-15.2% (active)	11.9%		-34.7% (active)	-15.5% (active)	-18.9% (active)	-34.2% (active)
COc1cc([C@@H]2NC(=O)NC(C)=C2C(=O)Nc2nc(-c3ccc(Cl)cc3)cs2)ccc1O	108%	87.3%	113%	97.9%	88.9%		91.6%	94.2%	110%	105%
O=c1oc2ccc(Br)cc2c(=O)n1-c1ccc(F)cc1F	97.7%	-12.1% (active)	12.5%	7.07% (active)	0.771% (active)		-0.768% (active)	12.6%	20.3%	-16.1% (active)
Cc1c(-c2noc(-c3ccc([N+](=O)[O-])cc3)n2)no[n+]1[O-]	105%	89.8%	99.8%	99.8%	92.5%		87.6%	97.7%	108%	101%
